{
  "source": "PubChem BioAssay (NCI)",
  "note": "Values joined by “and” are separate entries in the source; they are usually repeats but may differ in a detail not shown here. Equal values may be shown once. This is part of a sample that, as a whole, favours compounds with a hit. Of some 83,000 tested, about 20% had one in any assay.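 The test compound was applied at a single concentration to cells in 96-well plates for 48 hours, and percent growth was recorded.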 Active and inactive are the calls of the source. How the source made its calls: active means growth percent below 10; inactive means the rest.",
  "data": [
    {"tested_on": "MCF7 breast", "test": "NCI-60 one-dose screen, 48 h (100 = growth as untreated, 0 = no growth, -100 = all killed)", "conditions": "100 µM", "values": [
      {"molecule": "N#CC(=S)Nc1ccc(Cl)c(Cl)c1", "growth": "-23.4% (active) and -100% (active)"},
      {"molecule": "COc1cc2oc3cc(=O)cc4oc(-c5ccccc5)cc(c2c2c1CCC(c1ccccc1)O2)c43", "note": "(centres undefined)", "growth": "19.2% (inactive) and 3.41% (active)"},
      {"molecule": "CS/C(=C\\c1ccc(C(=O)c2ccc(C)cc2)n1C)S(C)=O", "note": "(centres undefined)", "growth": "70.7% (inactive)"}
    ]},
    {"tested_on": "HCT-116 colon", "test": "NCI-60 one-dose screen, 48 h (100 = growth as untreated, 0 = no growth, -100 = all killed)", "conditions": "10 µM unless noted", "values": [
      {"molecule": "OCCCc1ccccc1", "growth": "99.5% (inactive)"},
      {"molecule": "S=c1nn[nH]n1C1CCCCC1", "growth": "101% (inactive)"},
      {"molecule": "CC1=CC(=O)C=CC1=Nc1ccc(N(C)C)cc1", "growth": "84.3% (inactive) and 2.64% (active)"},
      {"molecule": "Nc1nc(=S)c2[nH]cnc2[nH]1", "growth": "9.54% (active) and -8.26% (active)"},
      {"molecule": "O=c1[nH]c(=S)[nH]n1C(=S)n1[nH]c(=S)[nH]c1=O", "growth": "102% (inactive)"},
      {"molecule": "CN(C)C(=N)N=C(N)N", "growth": "108% (inactive) and 98.3% (inactive)"},
      {"molecule": "COc1ccc2nccc(Cl)c2c1", "growth": "103% (inactive)"},
      {"molecule": "COc1ccc(CCn2cnn3c(=O)c4ccccc4nc3c2=O)cc1OC", "growth": "99.4% (inactive) and 107% (inactive)"},
      {"molecule": "N=C(N=C(N)N)N1CCOCC1", "growth": "104% (inactive) and 96.4% (inactive)"},
      {"molecule": "N#CC(=S)Nc1ccc(Cl)c(Cl)c1", "growth": "4.91% (active)"},
      {"molecule": "O=C1C(=O)c2ccccc2C(O)=C1CC=C(Cl)Cl", "growth": "27.9% (inactive) and 40% (inactive)"},
      {"molecule": "CCOC(=O)C1=C(C)NC(C)=C(C(=O)OCC)C1", "growth": "140% (inactive) and 87.3% (inactive)"},
      {"molecule": "COc1ccc(CCO)cc1", "growth": "94.6% (inactive)"},
      {"molecule": "COc1ccc(/C=N/Nc2nc3ccccc3s2)cc1", "growth": "83.3% (inactive)"},
      {"molecule": "Nc1ccccc1SC1CC(=O)N(c2ccc(I)cc2)C1=O", "note": "(centres undefined)", "growth": "95.3% (inactive)"},
      {"molecule": "Clc1ccc2c(c1)N(C1CCCN(Cc3ccccc3)C1)c1ccccc1S2", "note": "(centres undefined)", "growth": "12.1% (inactive)"},
      {"molecule": "COc1ccc([N+](=O)[O-])cc1OC", "growth": "96.5% (inactive) and 102% (inactive)"},
      {"molecule": "NC(=O)Cc1nc(O)cc(=O)[nH]1", "growth": "110% (inactive)"},
      {"molecule": "N=C(N)N1CCc2ccccc2C1", "growth": "94.7% (inactive) and 102% (inactive)"},
      {"molecule": "Clc1ccc2sc(-c3ccccc3)nc2c1", "growth": "94.9% (inactive)"},
      {"molecule": "COc1cc2oc3cc(=O)cc4oc(-c5ccccc5)cc(c2c2c1CCC(c1ccccc1)O2)c43", "note": "(centres undefined)", "growth": "59.7% (inactive)"},
      {"molecule": "CC(C)(C)C1=CC(=O)C(C(C)(C)C)=CC1=O", "growth": "88.5% (inactive) and 105% (inactive)"},
      {"molecule": "Oc1ccc(O)c(-c2ccccc2)c1", "growth": "47.1% (inactive)"},
      {"molecule": "COc1ccc(CCl)c(C)c1OC", "growth": "99.6% (inactive)"},
      {"molecule": "CCNC1=CC(=O)c2ncccc2C1=O", "growth": "2.73% (active)"},
      {"molecule": "O=C1C=CC(=O)N1Cc1ccco1", "growth": "52.5% (inactive)"},
      {"molecule": "CC(C)=NOC(C)C(=O)O", "note": "(centres undefined)", "growth": "95.7% (inactive)"},
      {"molecule": "Cc1cc2nc3ccc(=[N+](C)C)cc-3sc2cc1N", "growth": "-22.8% (active) and 4.49% (active)"},
      {"molecule": "c1ccc2c[n+](Cc3ccc4ccccc4n3)ccc2c1", "growth": "59.3% (inactive)"},
      {"molecule": "COc1cc([C@@H]2c3cc4c(cc3[C@H](O)[C@H]3COC(=O)[C@@H]23)OCO4)cc(OC)c1OC", "growth": "10.5% (inactive) and -40.7% (active)"},
      {"molecule": "NNC(=O)Nc1ccccc1", "growth": "101% (inactive)"},
      {"molecule": "Cc1nc2c(=O)[nH]c(=S)[nH]c2[nH]c1=O", "growth": "108% (inactive) and 105% (inactive)"},
      {"molecule": "Oc1cccnc1CN1CCOCC1", "growth": "104% (inactive) and 103% (inactive)"},
      {"molecule": "O=C1c2ccccc2CN1c1ccccc1", "growth": "91.7% (inactive)"},
      {"molecule": "COC1C(OC(N)=O)C(O)C(Oc2ccc3c(O)c(NC(=O)c4ccc(O)c(CC=C(C)C)c4)c(=O)oc3c2C)OC1(C)C", "note": "(centres undefined)", "growth": "96.8% (inactive) and 101% (inactive)"},
      {"molecule": "C/C=C/C(=O)OCCCCCCCCCCCC", "growth": "88.5% (inactive)"}
    ]}
  ]
}
